In all, about 5,500 compounds went through this assay and about 2,000 (36%) were called active. Another 18% or so got no clear call; they are omitted. Cut-off read from the data, not from the text of the source: active = normalized growth mostly below about 0.91 (no sharp cut-off); inconclusive = no clear call, values can overlap the other calls; inactive = mostly above about 0.92. The list shows a part of the results.
Assay: chemical genetic growth profiling, strain panel (AID 1159580);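 note: tested at 20 µM; growth read once vehicle control cultures reached saturation at 30 °C; 1 = growth at the plate median or of vehicle wells; lower values mean less growth of the strain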
Details: S. cerevisiae deletion strains, growth OD

Measured: normalized growth

COc1ccc(C2CNC(=O)C2)cc1OC1CCCC1 (stereo unspecified)
inactive: locus YAL013W, strain DEP1, hits give low values 1.01 | locus YAL021C, strain ccr4, hits give low values 1 | locus YAL026C, strain drs2, hits give low values 1.02 | locus YAL030W, strain snc1, hits give low values 1.02 | locus YAL040C, strain CLN3, hits give low values 0.999 | locus YBL061C, strain skt5, hits give low values 1.01 | locus YBR009C, strain hhf1, hits give low values 1.02 | locus YBR023C, strain chs3, hits give low values 1.01 | locus YBR171W, strain sec66, hits give low values 1.02 | locus YBR231C, strain swc5, hits give low values 1.02 | locus YBR279W, strain paf1, hits give low values 1.01 | locus YCL011C, strain gbp2, hits give low values 1.01 | locus YCL016C, strain dcc1, hits give low values 1.01 | locus YCL061C, strain MRC1 (second series), hits give low values 1 | locus YCL061C, strain MRC1, hits give low values 1.01 | locus YCL069W, strain vba3, hits give low values 1.01 | locus YCR088W, strain abp1, hits give low values 1.01 | locus YDL005C, strain med2, hits give low values 0.996 | locus YDL040C, strain nat1, hits give low values 1.01 | locus YDR001C, strain nth1, hits give low values 1.01 | locus YDR069C, strain doa4, hits give low values 1.02 | locus YDR137W, strain rgp1, hits give low values 1.02 | locus YDR159W, strain sac3, hits give low values 1.03 | locus YDR195W, strain ref2 1.01 | locus YDR297W, strain sur2, hits give low values 1.01 | locus YDR334W, strain swr1, hits give low values 1.01 | locus YDR335W, strain msn5, hits give low values 1.01 | locus YDR363W, strain ESC2, hits give low values 1.01 | locus YDR392W, strain spt3, hits give low values 1.04 | locus YEL003W, strain gim4, hits give low values 1.01 | locus YEL037C, strain rad23, hits give low values 0.965 | locus YEL061C, strain CIN8 (second series), hits give low values 1.01 | locus YER002W, strain NOP16, hits give low values 0.993 | locus YER015W, strain faa2, hits give low values 1 | locus YER016W, strain bim1, hits give low values 1.01 | locus YER111C, strain swi4, hits give low values 1.02 | locus YER155C, strain BEM2 (second series), hits give low values 1.04 | locus YFR010W, strain ubp6, hits give low values 1 | locus YGL167C, strain pmr1, hits give low values 1.01 | locus YGL173C, strain kem1, hits give low values 1.01 | locus YGL227W, strain vid30, hits give low values 1.01 | locus YGL240W, strain doc1, hits give low values 1.02 | locus YGL253W, strain hxk2, hits give low values 1.03 | locus YHR013C, strain ard1, hits give low values 1.04 | locus YHR027C, strain rpn1, hits give low values 1.01 | locus YHR142W, strain chs7, hits give low values 0.98 | locus YJL092W, strain hpr5, hits give low values 1 | locus YJL095W, strain BCK1 (second series), hits give low values 1.01 | locus YJL115W, strain asf1, hits give low values 1.01 | locus YJL129C, strain trk1, hits give low values 1.02 | locus YJL154C, strain vps35, hits give low values 1 | locus YJL164C, strain tpk1, hits give low values 0.999 | locus YJL166W, strain qcr8, hits give low values 1.02 | locus YJL187C, strain SWE1, hits give low values 1.01 | locus YJR075W, strain HOC1, hits give low values 1.01 | locus YKL160W, strain elf1, hits give low values 0.998 | locus YKR026C, strain gcn3, hits give low values 0.994 | locus YKR091W, strain srl3, hits give low values 1.01 | locus YLL001W, strain dnm1, hits give low values 1.01 | locus YLL026W, hits give low values 1.02 | locus YLL041C, strain sdh2, hits give low values 1.01 | locus YLR027C, strain aat2, hits give low values 1.01 | locus YLR221C, strain rsa3, hits give low values 1.01 | locus YLR258W, strain gsy2, hits give low values 1.01 | locus YLR262C, strain YPT6 (second series), hits give low values 1.02 | locus YLR320W, strain mms22, hits give low values 1.02 | locus YLR342W, strain FKS1, hits give low values 1 | locus YLR357W, strain rsc2, hits give low values 1.01 | locus YLR370C, strain arc18, hits give low values 1.02 | locus YLR384C, strain iki3, hits give low values 0.999 | locus YML120C, strain ndi1, hits give low values 1.01 | locus YMR058W, strain fet3, hits give low values 1.02 | locus YMR125W, strain sto1, hits give low values 1.02 | locus YMR129W, hits give low values 1.02 | locus YMR205C, strain PFK2, hits give low values 1.03 | locus YMR231W, strain pep5, hits give low values 1 | locus YMR263W, strain SAP30, hits give low values 1 | locus YMR307W, strain GAS1, hits give low values 1.03 | locus YNL071W, strain lat1, hits give low values 1.02 | locus YNL175C, strain NOP13, hits give low values 1.01 | locus YNL197C, strain WHI3, hits give low values 1.01 | locus YNL209W, strain ssb2, hits give low values 1.01 | locus YNL224C, strain SQS1, hits give low values 0.995 | locus YNL248C, strain rpa49, hits give low values 0.974 | locus YNL322C, strain KRE1 (second series), hits give low values 0.996 | locus YNR049C, strain mso1, hits give low values 1 | locus YOR001W, strain rrp6, hits give low values 1 | locus YOR070C, strain gyp1, hits give low values 1 | locus YOR080W, strain dia2, hits give low values 1.01 | locus YOR083W, strain WHI5 (second series), hits give low values 1.01 | locus YOR083W, strain WHI5, hits give low values 0.988 | locus YOR106W, strain vam3, hits give low values 0.989 | locus YOR265W, strain rbl2, hits give low values 1.01 | locus YOR270C, strain vph1, hits give low values 1.03 | locus YOR290C, strain snf2, hits give low values 0.996 | locus YPL051W, strain arl3, hits give low values 1 | locus YPL055C, strain LGE1, hits give low values 0.996 | locus YPL078C, strain atp4, hits give low values 0.988 | locus YPL106C, strain sse1, hits give low values 1.04 | locus YPL240C, strain hsp82, hits give low values 1 | locus YPL241C, strain CIN2, hits give low values 1
